Data: PubChem BioAssay (Tox21)
Results filed as inconclusive are left out. Active and inactive are the calls of the source. Unless noted, the call rests on the fitted dose curve; in most records, active means well fitted curve in the direction sought with a large enough effect in the repeat runs; inconclusive means weak or mixed curves; inactive means no such curve, though single readings can be large; an effect the other way counts as inactive or inconclusive.

What was measured:
[1] = qHTS assay for small molecules that induce genotoxicity in human embryonic kidney cells expressing luciferase-tagged ATAD5 (AID 651632); further: nearly all actives have a fitted effect of over 15% in size
Outline: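 HEK293T cells carrying luciferase-tagged ATAD5 were given compound or DMSO vehicle and incubated 16 hr at 37C, 5% CO2. Luciferase activity was read after 30 min at room temperature with Amplite; a rise signals genotoxic stress.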

[2] = qHTS assay for small molecules that induce genotoxicity in human embryonic kidney cells expressing luciferase-tagged ATAD5 - cell viability (AID 651634; calls by dose curve; further: nearly all actives have a fitted effect of over 25% in size)
Outline: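 HEK293T cells carrying luciferase-tagged ATAD5, 2,000 cells/well, exposed to compound for 15.5 hr at 37C. Viability read as live-cell protease activity by CellTiter-Fluor fluorescence after 30 min at 37C.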

[3] = qHTS assay for small molecule disruptors of the mitochondrial membrane potential - cell viability (AID 720634; calls by dose curve;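 further: human HepG2 liver cancer cells; series mostly up to about 83 µM; nearly all actives have a fitted effect of over 20% in size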)
Outline: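 HepG2 cells, 2,000 per well, attached overnight, then treated 1 hr at 37 C, 5% CO2. Viability read as ATP by CellTiter-Glo luminescence after 30 min at room temperature. Read in the same wells as the m-MPI membrane-potential dye assay.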

[4] = qHTS assay to test for compound auto fluorescence at 590 nm (red) in HepG2 cells (AID 720674)
Outline: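 HepG2 cells, 2,000 per well in MEM with 10% FBS, attached overnight at 37 C, then got 23 nL compound or DMSO. After 1 hr at 37 C, 5% CO2, red fluorescence was read at 540/590 nm against Rose Bengal sodium as reference.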

[5] = qHTS assay to test for compound auto fluorescence at 535 nm (green) in HepG2 cells (AID 720675)
[6] = qHTS assay to test for compound auto fluorescence at 460 nm (blue) in HEK293 cells (AID 720678)
Outline: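 Blue read-out at excitation 405 nm and emission 460 nm follows overnight compound exposure of HEK293 cells at 37C in 5% CO2. Activity is given as auto fluorescence equivalency to triamterene.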

[7] = qHTS assay to test for compound auto fluorescence at 590 nm (red) in HEK293 cells (AID 720679)
Outline: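 Red channel, Ex/Em 540/590nm; signal expressed as equivalency to Rose Bengal sodium. HEK293, 2,000 cells/well, 10% dialyzed FBS; 23 nL compound pinned after 4-5 hr attachment; overnight 37C/5% CO2 before reading.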

[8] = qHTS assay to test for compound auto fluorescence at 460 nm (blue) in HEK293 cell free culture (AID 720681)
Outline: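 Compounds were added to cell-free DMEM with 10% FBS and fluorescence read directly. The blue channel used 405 nm excitation and 460 nm emission, with triamterene as the reference fluorophore.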

[9] = qHTS assay to test for compound auto fluorescence at 535 nm (green) in HEK293 cell free culture (AID 720682)
Outline: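 Read-out: 485/535 nm fluorescence intensity, calibrated against fluorescein. Medium only (DMEM + 10% FBS, no cells); test compound or DMSO vehicle added by pintool before plate reading.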

[10] = qHTS assay to test for compound auto fluorescence at 590 nm (red) in HEK293 cell free culture (AID 720683)
Outline: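 Cell-free wells of DMEM with 10% FBS received compound, and intrinsic fluorescence was read at excitation/emission 540/590 nm. Values expressed as equivalence to Rose Bengal sodium.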

[11] = qHTS assay to test for compound auto fluorescence at 590 nm (red) in HepG2 cell free culture (AID 720684)
Outline: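 Compound was pinned into wells holding MEM with 10% FBS and no cells, and red fluorescence was read at Ex/Em 540/590 nm. Signal is expressed as auto fluorescence equivalency relative to Rose Bengal sodium.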

[12] = qHTS assay to test for compound auto fluorescence at 460 nm (blue) in HepG2 cell free culture (AID 720685)
Outline: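 Compound (23 nL) or DMSO pinned into cell-free MEM with 10% FBS; blue fluorescence read at 405/460 nm excitation/emission, expressed as auto-fluorescence equivalency to triamterene.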

[13] = qHTS assay to test for compound auto fluorescence at 535 nm (green) in HepG2 cell free culture (AID 720686)
[14] = qHTS assay to test for compound auto fluorescence at 460 nm (blue) in HepG2 cells (AID 720687)
Outline: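 HepG2 cells in MEM with 10% FBS, attached overnight at 37 C, were exposed to compound or DMSO for 1 hr at 37 C, 5% CO2. Blue fluorescence was read at 405/460 nm, with triamterene as reference fluorophore.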

[15] = qHTS assay for small molecule agonists of the p53 signaling pathway - cell viability (AID 651633; calls by dose curve;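 further: p53RE-bla HCT reporter cells with a stable beta-lactamase p53 reporter; series mostly up to about 83 µM; nearly all actives have a fitted effect of over 30% in size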)
Outline: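 p53RE-bla cells were treated with compound for 16 hours at 37 C. Cytotoxicity was then measured as CellTiter-Glo luminescence after 30 min at room temperature.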

[16] = qHTS assay for small molecule disruptors of the mitochondrial membrane potential (AID 720635)
Outline: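 HepG2 cells exposed to compound 1 hr at 37C, then Mito-MPS dye 30 min. Ratio read of aggregate (540/590 nm) versus monomer (490/535 nm) fluorescence.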

[17] = qHTS assay to test for compound auto fluorescence at 535 nm (green) in HEK293 cells (AID 720680)
[18] = biological target: Glucocorticoid receptor (Homo sapiens) (UniProt P04150); test: qHTS assay to identify small molecule agonists of the glucocorticoid receptor (GR) signaling pathway (AID 720691; active means well fitted activation curve with a large enough effect in the signal ratio in the repeat runs, not every such curve was filed as active; the % refers to the signal ratio)
Sequence of Glucocorticoid receptor (Homo sapiens) (P04150 whole entry, looked up): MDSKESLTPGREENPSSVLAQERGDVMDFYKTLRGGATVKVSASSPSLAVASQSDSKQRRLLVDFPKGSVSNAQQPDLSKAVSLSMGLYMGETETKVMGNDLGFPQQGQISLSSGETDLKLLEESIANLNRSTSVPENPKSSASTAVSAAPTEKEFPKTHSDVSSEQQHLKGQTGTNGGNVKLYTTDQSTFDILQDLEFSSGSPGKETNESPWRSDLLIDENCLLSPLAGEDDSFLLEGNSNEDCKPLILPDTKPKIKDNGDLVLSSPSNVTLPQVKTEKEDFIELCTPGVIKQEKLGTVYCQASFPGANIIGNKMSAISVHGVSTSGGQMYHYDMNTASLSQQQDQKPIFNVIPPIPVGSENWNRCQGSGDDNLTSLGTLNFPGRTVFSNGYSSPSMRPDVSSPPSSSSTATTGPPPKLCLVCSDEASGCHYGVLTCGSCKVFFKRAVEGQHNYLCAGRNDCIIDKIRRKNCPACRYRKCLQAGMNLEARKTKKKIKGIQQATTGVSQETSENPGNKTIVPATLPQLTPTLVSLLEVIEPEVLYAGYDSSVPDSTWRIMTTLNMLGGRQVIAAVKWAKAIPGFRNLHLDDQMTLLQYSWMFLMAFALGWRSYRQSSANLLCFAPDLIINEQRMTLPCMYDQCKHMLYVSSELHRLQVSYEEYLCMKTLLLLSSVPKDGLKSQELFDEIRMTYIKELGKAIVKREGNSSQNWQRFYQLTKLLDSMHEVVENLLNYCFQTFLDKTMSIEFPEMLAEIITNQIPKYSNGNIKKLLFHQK
Outline: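 GR-bla HeLa cells carrying a GRE-driven beta-lactamase reporter, exposed to compounds for 18 h at 37 C. Reporter activation read as fluorescence after 2 h with LiveBLAzer B/G FRET substrate at room temperature.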

[19] = biological target: Glucocorticoid receptor (Homo sapiens) (UniProt P04150); test: qHTS assay to identify small molecule antagonists of the glucocorticoid receptor (GR) signaling pathway (AID 720692; active means well fitted inhibition curve with a large enough effect in the signal ratio in the repeat runs, not every such curve was filed as active; the % refers to the signal ratio)
Outline: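 GR-bla HeLa cells carrying a GRE-driven beta-lactamase reporter received compound after 4 h plating, then dexamethasone (5 nM final). After 18 h at 37C, the FRET substrate was loaded for 2 h at room temperature and fluorescence read.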
On the % scale 0 is the no-effect control and ±100 the full control effect.

CCOC(=O)COc1ccc2c(c1)CC(NCC(O)c1cccc(Cl)c1)CC2 (stereo not given)
inactive: Potency [1] | Potency [2] | Potency [3] | outcome [4] | outcome [5] | outcome [6] | outcome [7] | outcome [8] | outcome [9] | outcome [10] | outcome [11] | outcome [12] | outcome [13] | outcome [14]

CN1[C@@H]2CC[C@H]1CC(OC(=O)c1c[nH]c3ccccc13)C2 (stereo not given in full)
inactive: Potency [15] | Potency [2] | Potency [16] | outcome [4] | outcome [5] | outcome [6] | outcome [7] | outcome [17] | outcome [9] | outcome [10] | outcome [12] | outcome [13]

Cc1cc2c(s1)Nc1ccccc1N=C2N1CCN(C)CC1
inactive: Potency [1] | Potency [15] | outcome [4] | outcome [5] | outcome [6] | outcome [7] | outcome [17] | outcome [8] | outcome [9] | outcome [10] | outcome [11] | outcome [12] | outcome [13] | outcome [14] | Potency [18] | Potency [19]

CC(=O)N(CC(O)CN(C(C)=O)c1c(I)c(C(=O)NCC(O)CO)c(I)c(C(=O)NCC(O)CO)c1I)c1c(I)c(C(=O)NCC(O)CO)c(I)c(C(=O)NCC(O)CO)c1I (stereo not given)
inactive: Potency [15] | Potency [2] | Potency [3] | Potency [16] | fluorescence, relative to Rose Bengal [4] 0.142% [at 18.6 µM] | fluorescence, % of fluorescein control [5] 0.0792% [at 18.6 µM] | fluorescence, % of triamterene [6] 0.0832% [at 18.6 µM] | fluorescence, % of fluorescent control [7] -0.003% [at 18.6 µM] | fluorescence, % of fluorescein [17] -0.0222% [at 18.6 µM] | fluorescence, % of fluorescent control [8] 0.0333% [at 18.6 µM] | activity change [9] -0.0739% [at 18.6 µM] | fluorescence, % of fluorescent control [10] -0.132% [at 18.6 µM] | fluorescence, % of fluorescein control [13] 0.0651% [at 18.6 µM] | fluorescence, % of fluorescent control [14] -0.0121% [at 18.6 µM] | Potency [18] | Potency [19]

O=C(CC(=O)C(F)(F)F)c1ccccc1
inactive: Potency [1] | Potency [15] | outcome [4] | outcome [5] | outcome [6] | outcome [7] | outcome [8] | outcome [9] | outcome [10] | outcome [11] | outcome [12] | outcome [13]

CN(CCCN1c2ccccc2CCc2ccccc21)CC(=O)c1ccc(Cl)cc1
inactive: Potency [15] | Potency [2] | Potency [3] | outcome [4] | outcome [5] | outcome [6] | outcome [7] | outcome [17] | outcome [9] | outcome [10] | outcome [11] | outcome [13] | outcome [14] | Potency [18]

CCN(CC)CC1CCCCN1CC(=O)N1c2ccccc2C(=O)Nc2cccnc21 (stereo not given)
inactive: Potency [1] | Potency [2] | Potency [3] | Potency [16] | outcome [4] | outcome [6] | outcome [7] | outcome [17] | outcome [8] | outcome [9] | outcome [10] | outcome [11] | outcome [12] | outcome [13] | outcome [14]

CCC/C=C/CO
inactive: Potency [15] | Potency [2] | Potency [3] | outcome [4] | outcome [5] | outcome [6] | outcome [7] | outcome [17] | outcome [9] | outcome [11] | outcome [12] | outcome [13] | Potency [18]

CCCCCCCCc1ccc(S(=O)(=O)O)cc1
inactive: Potency [2] | Potency [3] | outcome [4] | outcome [6] | outcome [7] | outcome [17] | outcome [8] | outcome [9] | outcome [10] | outcome [11] | outcome [12] | outcome [13] | outcome [14] | Potency [18] | Potency [19]

O=c1[nH]c(=O)n([C@H]2C[C@H](O)[C@@H](CO)O2)cc1C(F)(F)F
inactive: Potency [2] | Potency [3] | outcome [4] | outcome [5] | outcome [6] | outcome [7] | outcome [17] | outcome [8] | outcome [9] | outcome [10] | outcome [11] | outcome [12] | outcome [13] | outcome [14] | Potency [18]

CNCCC(Oc1ccccc1OC)c1ccccc1 (stereo not given)
inactive: Potency [15] | Potency [2] | Potency [3] | outcome [4] | outcome [5] | outcome [6] | outcome [7] | outcome [8] | outcome [9] | outcome [10] | outcome [11] | outcome [12] | outcome [13] | outcome [14]

CC1=C(CC(=O)O)c2cc(F)ccc2/C1=C\c1ccc(S(C)(=O)=O)cc1
inactive: Potency [1] | Potency [2] | Potency [3] | outcome [4] | outcome [5] | outcome [6] | outcome [7] | outcome [17] | outcome [8] | outcome [9] | outcome [11] | outcome [12]

CCCCCCCCCCCCCCCCOP(=O)([O-])OCC[N+](C)(C)C
inactive: Potency [1] | Potency [15] | Potency [2] | outcome [4] | outcome [6] | outcome [17] | outcome [8] | outcome [9] | outcome [10] | outcome [11] | outcome [13] | outcome [14] | Potency [18]

CCCCCCOc1ccc(N)cc1
inactive: Potency [15] | Potency [2] | Potency [3] | outcome [4] | outcome [6] | outcome [7] | outcome [8] | outcome [9] | outcome [10] | outcome [11] | outcome [12] | Potency [18]

CC(=O)OC1C2(C)CCC(C2)C1(C)C (stereo not given)
inactive: Potency [15] | Potency [2] | Potency [3] | Potency [16] | outcome [4] | outcome [5] | outcome [6] | outcome [7] | outcome [17] | outcome [8] | outcome [9] | outcome [10] | outcome [11] | outcome [12] | outcome [13] | outcome [14] | Potency [18]
